Experimental data taken from PubChem BioAssay (NCI).
About 79,000 compounds went through this panel and 15% of them were active in at least one assay; those are over-represented in the sample as a whole. The source made the active and inactive calls. Cut-off read from the data, not from the text of the source: active = growth inhibition above about 70%; inactive = the rest.

Experiments:
[1] = NCI Yeast Anticancer Drug Screen. Data for the wt1 strain (AID 149);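 note: 0% = growth of vehicle-treated wt1 cultures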; settings: S. cerevisiae wt1 strain (SPY 50644) growth inhibition, hits give high values
Procedure, shortened: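 Growth inhibition read against vehicle controls after compound exposure of the wt1 yeast strain.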

[2] = NCI Yeast Anticancer Drug Screen. Data for the rad50EPP+ strain (AID 151);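 note: 0% = growth of vehicle-treated control cultures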; settings: S. cerevisiae rad50 mutant strain, hits give high values
Procedure, shortened: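 rad50EPP+ yeast treated with test compounds. Readout: growth vs vehicle control.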

[3] = NCI Yeast Anticancer Drug Screen. Data for the mgt1 strain (AID 153); settings: S. cerevisiae mgt1 mutant growth inhibition, hits give high values
Procedure, shortened: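 Growth inhibition relative to vehicle controls was scored for the mgt1 yeast strain after compound exposure.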

[4] = NCI Yeast Anticancer Drug Screen. Data for the rad50 strain (AID 155);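 note: 0% = growth of vehicle-only cultures of the same strain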; settings: S. cerevisiae rad50 strain growth inhibition, hits give high values
Procedure, shortened: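 Readout: growth inhibition relative to vehicle-treated cultures. Compound exposure was carried out in a genetically defined yeast strain deficient in DNA damage repair.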

[5] = NCI Yeast Anticancer Drug Screen. Data for the mec2-1 strain (AID 157); settings: S. cerevisiae mec2-1 strain, hits give high values
Procedure, shortened: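 Growth inhibition is read against vehicle-treated controls after compound exposure of the mec2-1 yeast strain, which is defective in DNA damage repair or cell cycle control.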

[6] = NCI Yeast Anticancer Drug Screen. Data for the sgs1 mgt1 strain (AID 161);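 note: 0% = growth of cultures given vehicle only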; settings: S. cerevisiae sgs1 mgt1 strain, hits give high values
Procedure, shortened: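 Percent growth inhibition was derived by comparing compound-exposed mutant yeast with vehicle-exposed cultures. The strain carries alterations in DNA damage repair.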

[7] = NCI Yeast Anticancer Drug Screen. Data for the CLN2oe strain (AID 163);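 note: 0% = growth of vehicle-only control cultures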; settings: S. cerevisiae CLN2oe strain, hits give high values
Procedure, shortened: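 Compound-treated yeast; growth vs vehicle ctrl = % inhibition. Genetically altered strain (cell-cycle control).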

[8] = NCI Yeast Anticancer Drug Screen. Data for the cln2 rad14 strain (AID 165);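 note: 0% = growth equal to vehicle treated cultures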; settings: S. cerevisiae cln2 rad14 strain, hits give high values
Procedure, shortened: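 Growth inhibition, relative to vehicle-treated controls, is the read-out. The test organism is a yeast strain with defined genetic alterations, cln2 rad14.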

[9] = NCI Yeast Anticancer Drug Screen. Data for the bub3 strain (AID 167); settings: S. cerevisiae bub3 mutant strain, hits give high values
Procedure, shortened: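 Readout: yeast growth inhibition, expressed relative to vehicle-only wells. The test organism is a mutant strain from a panel with lesions in DNA repair or checkpoint genes.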

[10] = NCI Yeast Anticancer Drug Screen. Data for the wt2 strain (AID 169);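 note: 0% = growth of vehicle-treated yeast cultures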; settings: S. cerevisiae wt2 strain growth inhibition, hits give high values
Procedure, shortened: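 Compound exposure of yeast; growth compared with vehicle controls; inhibition reported.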

[11] = NCI Yeast Anticancer Drug Screen. Data for the mlh1 strain (AID 171);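 note: 0% = growth of vehicle-treated control cultures of the same strain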; settings: S. cerevisiae mlh1 strain growth inhibition, hits give high values
Procedure, shortened: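 Compounds are applied to a genetically altered yeast strain, and its growth is compared with that of vehicle-treated cultures to give percent inhibition.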

[12] = NCI Yeast Anticancer Drug Screen. Data for the sgs1 strain (AID 173);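 note: 0% = growth of vehicle-only control cultures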; settings: S. cerevisiae sgs1 mutant, hits give high values
Procedure, shortened: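 Compounds applied to genetically altered yeast; growth compared with vehicle-treated cultures to give % inhibition.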

[13] = NCI Yeast Anticancer Drug Screen. Data for the mlh1 rad18 strain (AID 175); settings: S. cerevisiae mlh1 rad18 strain growth inhibition, hits give high values
Procedure, shortened: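 Cells of a genetically altered yeast strain, deficient in DNA damage repair, were treated with compound. Their growth was then compared with that of vehicle-treated cultures to give inhibition.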

[14] = NCI Yeast Anticancer Drug Screen. Data for the rad52 strain (AID 147);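 note: 0% = growth of vehicle-treated control cultures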; settings: S. cerevisiae rad52 mutant growth inhibition, hits give high values
Procedure, shortened: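 DNA repair-defective yeast; compound exposure; growth scored against vehicle controls.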

[15] = NCI Yeast Anticancer Drug Screen. Data for the rad14 strain (AID 159);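 note: 0% = growth of vehicle-treated control cultures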; settings: S. cerevisiae rad14 strain growth inhibition, hits give high values
Procedure, shortened: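 Growth inhibition vs vehicle controls; genetically altered yeast strain (DNA damage repair defect) treated with test compounds.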

[16] = NCI Yeast Anticancer Drug Screen. Data for the rad18 strain (AID 177); settings: S. cerevisiae rad18 mutant growth inhibition, hits give high values
Procedure, shortened: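 Compounds are applied to a repair-deficient yeast strain, and growth is compared with that of vehicle-treated cultures to give percent inhibition.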

[17] = at 5.0 µM (retest, dose inferred, filed as 0.5)
[18] = at 50.0 µM (retest, dose inferred, filed as 5.0)

Measured: growth inhibition

CCC#CCCCOC(=O)c1cc([N+](=O)[O-])cc([N+](=O)[O-])c1
active: [1]; at 100.0 µM 99% | [2]; at 33.0 µM 92% | [2]; at 100.0 µM 98% | [3]; at 33.0 µM 93% | [3]; at 100.0 µM 99% | [4]; at 33.0 µM 87% | [4]; [18] 97% | [4]; at 50.0 µM 99.2% | [4]; at 100.0 µM 98% | [5]; at 33.0 µM 83% | [5]; [18] 99% | [5]; at 50.0 µM 99.3% | [5]; at 100.0 µM 99% | [6]; [18] 99% | [6]; at 50.0 µM 99.6% | [7]; at 100.0 µM 99% | [8]; [18] 94% | [8]; at 50.0 µM 97.7% | [9]; [18] 97% | [9]; at 50.0 µM 99.5% | [9]; at 100.0 µM 98% | [10]; at 33.0 µM 98% | [10]; at 100.0 µM 99% | [11]; at 33.0 µM 91% | [11]; at 100.0 µM 99% | [12]; at 33.0 µM 98% | [12]; at 100.0 µM 99% | [13]; [18] 99% | [13]; at 50.0 µM 99.2%
inactive: [1]; at 1.2 µM -6% | [1]; at 3.7 µM -8% | [1]; at 11.0 µM -10% | [1]; at 33.0 µM 66% | [2]; at 1.2 µM 3% | [2]; at 3.7 µM 21% | [2]; at 11.0 µM 55% | [3]; at 1.2 µM -5% | [3]; at 3.7 µM -8% | [3]; at 11.0 µM -4% | [4]; at 1.2 µM -4% | [4]; at 3.7 µM -6% | [4]; [17] 6% | [4]; at 11.0 µM 0% | [5]; at 1.2 µM -6% | [5]; at 3.7 µM -2% | [5]; [17] 7% | [5]; at 11.0 µM 2% | [6]; [17] 10% | [7]; at 1.2 µM -5% | [7]; at 3.7 µM -11% | [7]; at 11.0 µM -19% | [7]; at 33.0 µM 44% | [8]; [17] -7% | [9]; at 1.2 µM -10% | [9]; at 3.7 µM -7% | [9]; [17] 4% | [9]; at 11.0 µM -6% | [9]; at 33.0 µM 52% | [10]; at 1.2 µM -7% | [10]; at 3.7 µM -10% | [10]; at 11.0 µM 4% | [11]; at 1.2 µM -2% | [11]; at 3.7 µM 0% | [11]; at 11.0 µM 8% | [12]; at 1.2 µM -1% | [12]; at 3.7 µM 3% | [12]; at 11.0 µM 23% | [13]; [17] 13%

CC(=O)N/N=C/C(C)(C)C(C)(C)/C=N/NC(C)=O
inactive: [14]; at 1.2 µM -1% | [14]; at 3.7 µM -5% | [14]; at 11.0 µM -32% | [14]; at 33.0 µM 38% | [2]; at 1.2 µM -3% | [2]; at 3.7 µM 11% | [2]; at 11.0 µM 10% | [2]; at 33.0 µM 18% | [3]; at 1.2 µM 2% | [3]; at 3.7 µM -2% | [3]; at 11.0 µM -4% | [3]; at 33.0 µM -5% | [3]; at 100.0 µM 6% | [4]; at 1.2 µM -13% | [4]; at 3.7 µM -6% | [4]; [17] 4% | [4]; at 11.0 µM 16% | [4]; at 33.0 µM 38% | [4]; [18] 51% | [4]; at 50.0 µM 50.5% | [5]; at 1.2 µM 5% | [5]; at 3.7 µM 2% | [5]; [17] 4% | [5]; at 11.0 µM 1% | [5]; at 33.0 µM 2% | [5]; [18] 39% | [5]; at 50.0 µM 19.2% | [5]; at 100.0 µM 11% | [15]; at 1.2 µM 3% | [15]; at 3.7 µM 2% | [15]; at 11.0 µM 7% | [15]; at 33.0 µM 39% | [15]; at 100.0 µM 54% | [6]; [17] 15% | [7]; at 1.2 µM 9% | [7]; at 3.7 µM 11% | [7]; at 11.0 µM 11% | [7]; at 33.0 µM 4% | [7]; at 100.0 µM 17% | [8]; [17] 2% | [8]; [18] 20% | [8]; at 50.0 µM 5.8% | [10]; at 1.2 µM -1% | [10]; at 3.7 µM -2% | [10]; at 11.0 µM 7% | [10]; at 33.0 µM 39% | [11]; at 1.2 µM -7% | [11]; at 3.7 µM -5% | [11]; at 11.0 µM -2% | [11]; at 33.0 µM 19% | [12]; at 1.2 µM -6% | [12]; at 3.7 µM -8% | [12]; at 11.0 µM 25% | [12]; at 33.0 µM 67% | [13]; [17] 11% | [13]; at 50.0 µM 59.4% | [16]; at 1.2 µM -10% | [16]; at 3.7 µM 1% | [16]; at 11.0 µM 39%
active: [14]; at 100.0 µM 97% | [2]; at 100.0 µM 71% | [4]; at 100.0 µM 98% | [6]; [18] 78% | [6]; at 50.0 µM 70% | [10]; at 100.0 µM 88% | [11]; at 100.0 µM 91% | [12]; at 100.0 µM 98% | [13]; [18] 82% | [16]; at 33.0 µM 81% | [16]; at 100.0 µM 93%

CCCCOC(=O)N[C@H]1CCc2cc(OC)c(OC)c(OC)c2-c2ccc(SC)c(=O)cc21
inactive: [1]; at 1.2 µM -2% | [1]; at 3.7 µM -3% | [1]; at 11.0 µM -4% | [1]; at 33.0 µM 3% | [1]; at 100.0 µM 55% | [2]; at 1.2 µM 1% | [2]; at 3.7 µM -1% | [2]; at 11.0 µM -4% | [2]; at 33.0 µM -6% | [2]; at 100.0 µM -11% | [3]; at 1.2 µM -5% | [3]; at 3.7 µM -3% | [3]; at 11.0 µM -1% | [3]; at 33.0 µM 49% | [4]; at 1.2 µM 1% | [4]; at 3.7 µM 6% | [4]; [17] -15% | [4]; at 11.0 µM 14% | [4]; at 33.0 µM 51% | [4]; [18] 52% | [5]; at 1.2 µM -6% | [5]; at 3.7 µM -3% | [5]; [17] -19% | [5]; at 11.0 µM -2% | [5]; at 33.0 µM 15% | [5]; [18] 48% | [5]; at 50.0 µM 53%
active: [3]; at 100.0 µM 77% | [4]; at 50.0 µM 82.5% | [4]; at 100.0 µM 81%
